This passage reports fluorescence change (kMESF span) results from PubChem BioAssay AID504521 (NMMLSC, 2011).

The list shows a part of the results. A number with no mark means an inactive call.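 The calls were made as follows: active = compounds whose bead fluorescence drops by more than 37 kMESF across the dose range, marking them as dye quenchers; inactive = the rest.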

A short description of this experiment: quenching of fluorescent RNA aptamer on beads, dose response, artefact control for GRK2 RNA aptamer inhibitor project, biochemical, cherry pick 1, bead-based flow cytometry (AID 504521). The following applies: hits give high values.
As for `C=C(C)C(=O)Nc1cccc(C2=NOC3(C2)C[C@H](C(N)=O)N(C(=O)C(c2ccccc2)c2ccccc2)C3)c1` (stereo not given in full), the fluorescence change (kMESF span) is -3.5 kMESF.
On to `O=C(CCS(=O)(=O)c1ccc(Br)cc1)NCCc1ccc(Cl)cc1`, for which the fluorescence change (kMESF span) was 10.9 kMESF.
`CCN1/C(=C\c2ccc3ccccc3[n+]2CC)Sc2cc(C)ccc21`: the fluorescence change (kMESF span) is 8.1 kMESF.
Under `CCN1/C(=C/c2ccc3ccc(C)cc3[n+]2CC)Sc2ccccc21` stands -1.6 kMESF; under `COc1ccc(N2CCN(C(CNS(=O)(=O)c3ccc(C)cc3)c3ccccc3)CC2)cc1` (stereo not given), 7.4 kMESF.
